# In PubChem BioAssay:
# Values joined by “and” are separate entries in the source; they are usually repeats but may differ in a detail not shown here. Identical values can stand only once. Inconclusive results are not listed. Some compounds were tested as several samples or in several runs, with calls that do not always agree. Active and inactive are the calls of the source.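 The calls were made as follows, unless noted: active = compounds whose cell count with miR-34 switched on is under 0.7 times the count with it off; inactive = the rest.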
# Assays:
# [1] = sensitizers of A549 cells to miR-34 induction, primary screen, imaging, A549 dox-inducible miR-34, nuclei and caspase counts (AID 1347080); conditions: A549 miR-34 inducible, Hoechst nuclei count, 48 h
# [2] = phospholipid biosynthesis inhibitors in animal cells, primary screen, cell-based, LOPAC library, screen 4 (AID 1347384; call rule not given here); conditions: phospholipid biosynthesis inhibition screen, at 10 µM
# [3] = survival rescue of mitochondrial mutant cells in low glucose, primary screen, MELAS cybrids, Rieske KO mouse fibroblasts, CellTiter-Glo (AID 1508586;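 active = mean z-score across replicates of 1.96 or higher in either the MELAS or the Rieske mutant cell line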;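 also: z relative to plate mean and SD of compound and empty wells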)
# [4] = biological target: NAD(+) hydrolase SARM1 (Homo sapiens) (UniProt Q6SZW1); experiment: SARM1 TIR NADase inhibitors, cell lysate, NAD-Glo luminescence (AID 1508614;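 active = compound whose remaining NAD level is above about 45 nM, limit read from the data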;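 also: higher remaining NAD means stronger inhibition of SARM1 NADase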); conditions: SAM-TIR HEK293T lysate NADase, at 1 µM, stronger effect = higher value
# [5] = biological target: Mitogen-activated protein kinase 7 (Homo sapiens) (UniProt Q13164); experiment: ERK5 transactivation activators in reporter cells, primary screen, cell-based, HTS (AID 1508626;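 active = luciferase signal above three times the same-plate solvent-only control wells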;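 also: luciferase driven by Gal4-ERK5 fusion binding five Gal4 sites before minimal TATA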); conditions: HeLa Gal4-ERK5 transactivation, 18 h, at 5 µM, stronger effect = higher value
# [6] = viability rescue of complex I mutant cybrids, primary screen, cell-based, galactose medium, ATP luminescence (AID 1645843;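 active = z-score of at least 1.8 in each of two replicates, scored against plate mean and spread of sample wells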;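 also: positive z means more ATP and so rescue of galactose-driven cybrid death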); conditions: complex I mutant cybrid cells, 72 h, stronger effect = higher value
# [7] = JHH-DIPG-1 glioma cell viability, MIPE5.0 library, CellTiter-Glo luminescence, qHTS (AID 1347067; cut-off not given, nearly all actives have AC50 up to about 26 µM;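 also: cells exposed to compound for 48 hours before readout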); conditions: JHH-DIPG-1 glioma viability, CellTiter-Glo ATP luminescence
# [8] = modifiers of HSF1 nuclear foci, imaging, Selleck Cancer Library (AID 1347162; in the data active = plate-normalised HSF1 focus index below about 0.46); conditions: human cells, at 10 µM; SSMD: measured here: HSF1 foci SSMD mean; cell count: measured here: cell number; plate-normalised HSF1 focus index: stronger effect = lower value
# [9] = inhibitors of Cryptococcus chitosan production, flow cytometry, Cibacron Brilliant Red staining (AID 1347148; call rule not given here;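 also: compound exposure lasted three days at 37 degrees C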); conditions: Cryptococcus neoformans chitosan, stronger effect = lower value; at 10 µM unless noted
# [10] = SU-DIPG-XXV glioma cell viability, MIPE5.0 library, qHTS (AID 1347068; cut-off not given, nearly all actives have IC50 up to about 30 µM)
# [11] = stronger effect = lower value, cell number ratio, induced over uninduced
# [12] = measured here: relative caspase fold change +Dox/-Dox
# [13] = measured here: total cells with miR-34 induction, stronger effect = lower value
# [14] = measured here: total cells without miR-34 induction
# [15] = MELAS cybrid survival, CellTiter-Glo 48 h, stronger effect = higher value
# [16] = Rieske KO mouse fibroblast survival, CellTiter-Glo 72 h
# Mitogen-activated protein kinase 7 (Homo sapiens), sequence (Q13164 whole entry, looked up, the tested form may be a part): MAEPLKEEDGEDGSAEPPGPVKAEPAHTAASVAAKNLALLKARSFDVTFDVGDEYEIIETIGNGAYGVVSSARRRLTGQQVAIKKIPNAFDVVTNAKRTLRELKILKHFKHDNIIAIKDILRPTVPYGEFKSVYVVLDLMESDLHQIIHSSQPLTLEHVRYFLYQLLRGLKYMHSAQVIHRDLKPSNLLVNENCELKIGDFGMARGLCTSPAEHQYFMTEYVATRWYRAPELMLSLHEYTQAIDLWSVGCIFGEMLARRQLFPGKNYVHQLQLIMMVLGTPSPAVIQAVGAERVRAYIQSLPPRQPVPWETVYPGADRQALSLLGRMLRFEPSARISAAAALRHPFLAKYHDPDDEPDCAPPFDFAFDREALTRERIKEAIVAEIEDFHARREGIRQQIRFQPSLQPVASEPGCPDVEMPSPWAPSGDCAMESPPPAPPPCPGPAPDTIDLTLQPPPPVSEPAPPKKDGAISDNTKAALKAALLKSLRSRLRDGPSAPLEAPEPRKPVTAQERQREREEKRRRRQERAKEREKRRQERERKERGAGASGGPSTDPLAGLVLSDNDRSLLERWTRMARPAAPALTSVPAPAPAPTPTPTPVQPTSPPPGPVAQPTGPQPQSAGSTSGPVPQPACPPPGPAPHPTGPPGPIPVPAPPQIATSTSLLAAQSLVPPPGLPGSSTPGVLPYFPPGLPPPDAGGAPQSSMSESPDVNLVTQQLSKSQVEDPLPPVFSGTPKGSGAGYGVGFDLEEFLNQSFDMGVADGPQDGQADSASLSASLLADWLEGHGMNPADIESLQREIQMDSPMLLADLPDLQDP
# NAD(+) hydrolase SARM1 (Homo sapiens), sequence (Q6SZW1 whole entry, looked up, the tested form may be a part): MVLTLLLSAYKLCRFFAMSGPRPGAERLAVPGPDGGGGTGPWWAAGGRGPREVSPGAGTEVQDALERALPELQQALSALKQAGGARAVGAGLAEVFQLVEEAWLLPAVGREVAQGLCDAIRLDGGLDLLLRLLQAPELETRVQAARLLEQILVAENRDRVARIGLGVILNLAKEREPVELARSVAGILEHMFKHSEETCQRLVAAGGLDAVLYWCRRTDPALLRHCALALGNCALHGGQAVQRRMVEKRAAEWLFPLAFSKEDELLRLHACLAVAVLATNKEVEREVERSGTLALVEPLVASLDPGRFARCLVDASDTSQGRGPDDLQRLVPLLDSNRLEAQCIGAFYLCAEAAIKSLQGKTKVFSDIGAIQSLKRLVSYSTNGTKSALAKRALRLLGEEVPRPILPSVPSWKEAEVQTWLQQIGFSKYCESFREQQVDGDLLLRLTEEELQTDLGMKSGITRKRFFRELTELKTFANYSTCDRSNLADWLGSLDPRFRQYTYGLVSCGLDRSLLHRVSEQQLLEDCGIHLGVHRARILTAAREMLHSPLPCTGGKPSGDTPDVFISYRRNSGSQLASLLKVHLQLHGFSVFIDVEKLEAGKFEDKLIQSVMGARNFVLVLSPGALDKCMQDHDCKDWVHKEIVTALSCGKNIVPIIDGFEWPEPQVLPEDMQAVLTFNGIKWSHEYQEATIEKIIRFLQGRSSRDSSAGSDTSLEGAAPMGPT
smiles,measurement,setting,value
CN(C)CCCN1c2ccccc2Sc2ccc(C(F)(F)F)cc21,fold change,[1]; [11],1.11 (inactive) and 0.899 (inactive) and 0.891 (inactive)
same,fold change,[1]; [12],0.594 and 1.31 and 3.14
same,cell count,[1]; [13],1420 and 7820 and 9630
same,cell count,[1]; [14],1280 and 8700 and 10800
same,outcome,[2],inactive
same,z-score,[3]; [15],-0.173 (inactive)
same,z-score,[3]; [16],0.266
same,remaining NAD,[4],10 nM (inactive)
same,luciferase signal,[5],64 AU (inactive)
same,z-score,[6],-1.38 (inactive)
Nc1nc(F)nc2c1ncn2[C@@H]1O[C@H](CO)[C@@H](O)[C@@H]1O,outcome,[7],inactive
same,fold change,[1]; [11],1.1 (inactive) and 1.04 (inactive)
same,fold change,[1]; [12],0.763 and 0.78
same,cell count,[1]; [13],2060 and 1630
same,cell count,[1]; [14],1870 and 1560
same,SSMD,[8],0.111
same,cell count,[8],6840
same,plate-normalised HSF1 focus index,[8],1.01 (inactive)
same,z-score,[3]; [15],4.36 (active)
same,z-score,[3]; [16],1.07
same,z-score,[6],0.045 (inactive) and -0.22 (inactive)
O=C1Nc2ccc(Cl)cc2[C@@](C#CC2CC2)(C(F)(F)F)O1,AC50,[7],20.9 µM (active)
same,fold change,[1]; [11],0.73 (inactive) and 0.903 (inactive)
same,fold change,[1]; [12],1.52 and 0.886
same,cell count,[1]; [13],6400 and 6960
same,cell count,[1]; [14],8760 and 7710
same,z-score,[3]; [15],1.16 (inactive) and -1.54 (inactive)
same,z-score,[3]; [16],0.346 and 0.0528
same,z-score,[6],-1.77 (inactive) and -2 (inactive)
O=C(O)CN1C(=O)c2cccc3cccc(c23)C1=O,fold change,[1]; [11],0.898 (inactive) and 0.959 (inactive) and 0.946 (inactive)
same,fold change,[1]; [12],1.04 and 0.818 and 2.08
same,cell count,[1]; [13],5450 and 8540 and 11100
same,cell count,[1]; [14],6060 and 8900 and 11700
same,fold fluorescence,[9],3.97 [at 195.9 µM] (inactive)
same,remaining NAD,[4],13 nM (inactive)
same,luciferase signal,[5],44 AU (inactive)
same,z-score,[6],0.415 (inactive)
COc1ccc(CC2c3cc(OC)c(OC)cc3CC[N+]2(C)CCC(=O)OCCCCCOC(=O)CC[N+]2(C)CCc3cc(OC)c(OC)cc3C2Cc2ccc(OC)c(OC)c2)cc1OC (stereo unspecified),outcome,[10],inactive
same,z-score,[3]; [15],-0.594 (inactive) and -1.25 (inactive) and -0.066 (inactive)
same,z-score,[3]; [16],-0.336 and -0.215 and -0.301
same,remaining NAD,[4],10 nM (inactive)
same,z-score,[6],-0.89 (inactive) and 0.01 (inactive)
CN(C)[C@@H]1C(=O)C(C(N)=O)=C(O)[C@@]2(O)C(=O)C3=C(O)c4c(O)ccc(Cl)c4[C@@H](O)[C@H]3C[C@@H]12,fold change,[1]; [11],1 (inactive) and 0.852 (inactive) and 0.887 (inactive)
same,fold change,[1]; [12],0.853 and 1.42 and 3.05
same,cell count,[1]; [13],2520 and 7990 and 10000
same,cell count,[1]; [14],2520 and 9380 and 11300
same,outcome,[2],inactive
same,z-score,[3]; [15],0.25 (inactive)
same,z-score,[3]; [16],-1.49
same,remaining NAD,[4],10 nM (inactive)
same,luciferase signal,[5],36 AU (inactive)
same,z-score,[6],2.89 (active)
O=C(O)[C@@H]1[C@H]2C[C@H]3c4[nH]c5ccccc5c4CCN3C[C@@H]2CC[C@@H]1O,fold change,[1]; [11],0.933 (inactive)
same,fold change,[1]; [12],1.33
same,cell count,[1]; [13],7540
same,cell count,[1]; [14],8080
CN(C)CCOC(=O)COc1ccc(Cl)cc1,fold change,[1]; [11],1.05 (inactive) and 0.847 (inactive) and 0.935 (inactive)
same,fold change,[1]; [12],2.3 and 1.11 and 0.787
same,cell count,[1]; [13],9260 and 9320 and 8720
same,cell count,[1]; [14],8800 and 11000 and 9330
same,outcome,[2],inactive
same,z-score,[3]; [15],-0.229 (inactive) and 0.0507 (inactive)
same,z-score,[3]; [16],-0.156 and 1.13
same,remaining NAD,[4],10 nM (inactive)
same,luciferase signal,[5],64 AU (inactive)
same,z-score,[6],1.14 (inactive)
Cc1nnc(SCC2=C(C(=O)O)N3C(=O)[C@@H](NC(=O)Cn4cnnn4)[C@H]3SC2)s1,fold change,[1]; [11],1.03 (inactive) and 0.804 (inactive) and 0.912 (inactive)
same,fold change,[1]; [12],1.87 and 0.957 and 4.16
same,cell count,[1]; [13],10400 and 8100 and 11000
same,cell count,[1]; [14],10100 and 12000
same,outcome,[2],inactive
same,z-score,[3]; [15],0.651 (inactive)
same,z-score,[3]; [16],0.288
same,remaining NAD,[4],10 nM (inactive)
same,luciferase signal,[5],28 AU (inactive)
same,z-score,[6],-0.3 (inactive)
CCCCCN(CCCCC)C(=O)C(CCC(=O)O)NC(=O)c1ccc(Cl)c(Cl)c1 (stereo unspecified),fold change,[1]; [11],1 (inactive) and 0.871 (inactive) and 0.904 (inactive)
same,fold change,[1]; [12],0.913 and 1.58 and 1.45
same,cell count,[1]; [13],9880 and 9710 and 9580
same,cell count,[1]; [14],9840 and 11100 and 10600
same,outcome,[2],inactive
same,z-score,[3]; [15],0.699 (inactive) and -0.377 (inactive)
same,z-score,[3]; [16],-0.146 and -1.36
same,remaining NAD,[4],10 nM (inactive)
same,z-score,[6],2.69 (active) and 0.255 (inactive)
CC(C(=O)O)c1ccc(CC2CCCC2=O)cc1 (stereo unspecified),fold change,[1]; [11],1.07 (inactive) and 1 (inactive)
same,fold change,[1]; [12],0.862 and 2.11
same,cell count,[1]; [13],11000 and 10200
same,cell count,[1]; [14],10200
same,outcome,[2],inactive
same,remaining NAD,[4],10 nM (inactive)
same,z-score,[6],0.695 (inactive) and 0.805 (inactive)
CC[N+](C)(C)Cc1ccccc1Br,fold change,[1]; [11],0.896 (inactive)
same,fold change,[1]; [12],1.09
same,cell count,[1]; [13],8620
same,cell count,[1]; [14],9630
same,z-score,[3]; [15],0.582 (inactive)
same,z-score,[3]; [16],0.0274
CCN(CC)CCNC(=O)c1ccc(NC(C)=O)cc1,fold change,[1]; [11],1.04 (inactive) and 0.905 (inactive)
same,fold change,[1]; [12],1.99 and 4.44
same,cell count,[1]; [13],10300 and 12600
same,cell count,[1]; [14],9910 and 14000
same,outcome,[2],inactive
same,remaining NAD,[4],10 nM (inactive)
same,luciferase signal,[5],32 AU (inactive)
same,z-score,[6],0.34 (inactive)
